Results filed as inconclusive are left out. Unmarked numbers belong to inactive results. Active and inactive are the calls of the source. Calls follow the shape of the dose curve; as a rule, active = well fitted inhibition curve with a large enough effect; inconclusive = small, poorly fitted or top-dose-only effect; inactive = flat fitted curve, though single readings scatter.

The values that follow come from PubChem BioAssay (NCATS).

A short description of assay [1]: qHTS profiling for inhibitors of Plasmodium falciparum proliferation (AID 504749).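 As to activity, negative = inhibition: 0% = DMSO vehicle and full inhibition = artemisinin control.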 As to all read-outs here: nearly all actives have a fitted effect of over 60% in size. The settings on record: P. falciparum in erythrocytes, SYBR Green DNA, 72 h; for activity, negative = inhibition: at 28.7 µM (top of the series). In outline:
(§1)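 P. falciparum-infected erythrocytes (0.3% parasitemia, 2.5% hematocrit) incubated with compound 72 h at 37 C, 5% CO2. Parasite DNA detected by SYBR Green after lysis, overnight at room temperature; normalised to 0.29 uM artemisinin and DMSO.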
On the technique in general: qHTS replaces the single test concentration by a dilution series.

A further assay deals with 3D7. The description is as above. The settings on record: P. falciparum in erythrocytes, SYBR Green DNA, 72 h; series mostly up to 28.7 µM. The gist of the method: as §1
For another assay, the system named is 7G8. Described as above. Conditions: P. falciparum in erythrocytes, SYBR Green DNA, 72 h; series mostly up to 28.7 µM. In outline:
as §1

A further assay relates to AA1029. Described as above. The settings on record: P. falciparum in erythrocytes, SYBR Green DNA, 72 h; series mostly up to 28.7 µM. In outline:
as §1

In a further assay the test system is AS120. The description is as above. Conditions: P. falciparum in erythrocytes, SYBR Green DNA, 72 h; series mostly up to 28.7 µM. The gist of the method: as §1
The test system of the next assay is ATS189. Described as above. The settings on record: P. falciparum in erythrocytes, SYBR Green DNA, 72 h; series mostly up to 28.7 µM. In outline:
as §1
Potency is read from the fitted curve at half-maximal effect.

For the molecule `Cc1ncc(COP(=O)(O)O)c(CN)c1O`, the values for the activity, negative = inhibition in assay [1] (parasite line A) and in assay [1] (parasite line B) were -3.16% and 3.16%, respectively. Further, the Potency result in the assay on 3D7, in the assay on 7G8, in the assay with AA1029, in the assay with AS120 and with ATS189 was “inactive” throughout.

Take `CC(C)O`: the values for the activity, negative = inhibition in assay [1] (parasite line A) and in assay [1] (parasite line B) were 2.73% and 13.2%, respectively. Also, the Potency result with 3D7, with 7G8, in the assay on AA1029, in the assay with AS120 and in the assay on ATS189 was “inactive” each time.

Turning to `C[C@H](CCCC(C)(C)O)[C@H]1CC[C@H]2[C@@H]3CC=C4C[C@@H](O)CC[C@]4(C)[C@H]3CC[C@]12C`, the activity, negative = inhibition in assay [1] (parasite line A) was 13.3%; in assay [1] (parasite line B) it was 17.1%. Moreover, the Potency result with 3D7, in the assay on AA1029, in the assay with AS120 and with ATS189 was “inactive” each time. Moreover, the Potency with 7G8 was 11.2 µM (active).

In the case of `OC[C@H]1O[C@@H]2O[C@H]3[C@H](O)[C@@H](O)[C@@H](O[C@H]4[C@H](O)[C@@H](O)[C@@H](O[C@H]5[C@H](O)[C@@H](O)[C@@H](O[C@H]6[C@H](O)[C@@H](O)[C@@H](O[C@H]7[C@H](O)[C@@H](O)[C@@H](O[C@H]1[C@H](O)[C@H]2O)O[C@@H]7CO)O[C@@H]6CO)O[C@@H]5CO)O[C@@H]4CO)O[C@@H]3CO`, the activity, negative = inhibition in assay [1] (parasite line A) is 6.28%; in assay [1] (parasite line B), 7.95%. Also, the Potency entry in the assay with 3D7, with 7G8, in the assay on AA1029, with AS120 and with ATS189 was “inactive” throughout.

As to `COc1cc(NCCCC(C)N)c2ncccc2c1` (stereo not given), the Potency in assay [1] (parasite line A) is 2 µM (active); in assay [1] (parasite line B) it was 0.891 µM (active); with 3D7, 2 µM (active); in the assay on 7G8, 0.224 µM (active); in the assay with AA1029, 12.6 µM (active); in the assay with AS120, 3.16 µM (active). Also, in the assay with ATS189, the Potency is 11.2 µM (active).

For the molecule `Nc1nc(=O)n([C@@H]2CS[C@H](CO)O2)cc1F`, the activity, negative = inhibition is 2.36% in assay [1] (parasite line A) and 4.33% in assay [1] (parasite line B). Moreover, the Potency result in the assay with 3D7, with 7G8, in the assay with AA1029, with AS120 and with ATS189 was “inactive” in each case.

As to `O=C(NCCNCC(O)COc1ccc(O)cc1)N1CCOCC1` (stereo not given), the activity, negative = inhibition in assay [1] (parasite line A) is 8.13%; in assay [1] (parasite line B), 8.21%. For the same molecule, the Potency result in the assay on 3D7, with 7G8, in the assay on AA1029, with AS120 and in the assay with ATS189 was “inactive” each time.

For the molecule `CCOc1ccc(S(=O)(=O)O)c2cccnc12`, the activity, negative = inhibition is 8.12% in assay [1] (parasite line A) and 6.17% in assay [1] (parasite line B). Moreover, the Potency result in the assay on 3D7, in the assay on 7G8, in the assay with AA1029, with AS120 and in the assay on ATS189 was “inactive” throughout.

Turning to `[O-][N+](=Nc1ccccc1)c1ccccc1`, the activity, negative = inhibition in assay [1] (parasite line A) was -5.95%; in assay [1] (parasite line B) it was -6.73%. The Potency entry in the assay on 3D7, with 7G8, in the assay on AA1029, with AS120 and in the assay on ATS189 was “inactive” each time.

With `C=C(C)C1CC=C(C)CC1` (stereo not given), the activity, negative = inhibition in assay [1] (parasite line A) was 7.1%; in assay [1] (parasite line B) it was 5.88%. Also, the Potency result in the assay on 3D7, in the assay with 7G8, in the assay with AA1029, in the assay on AS120 and with ATS189 was “inactive” throughout.

As for `O=C(O)COc1ccc(CCNS(=O)(=O)c2ccccc2)s1`, the figures for the activity, negative = inhibition in assay [1] (parasite line A) and in assay [1] (parasite line B) were 12.4% and -10.1%, respectively. Further, the Potency entry with 3D7, with 7G8, in the assay with AA1029, with AS120 and in the assay on ATS189 was “inactive” in each case.

As to `O=C1[O][Bi][O]c2ccccc21`, the activity, negative = inhibition is 7.71% in assay [1] (parasite line A) and 1.44% in assay [1] (parasite line B). Moreover, the Potency result in the assay with 3D7, with 7G8, with AA1029, with AS120 and in the assay with ATS189 was “inactive” throughout.

Turning to `O=C(/C=C/c1cccc(F)c1)NC1CC1`, the figures for the activity, negative = inhibition in assay [1] (parasite line A) and in assay [1] (parasite line B) were -17.7% and -9.61%, respectively. Moreover, the Potency result in the assay on 3D7, in the assay on 7G8, in the assay with AA1029, with AS120 and in the assay with ATS189 was “inactive” in each case.

Regarding `CC(C)(COP(=O)(O)OP(=O)(O)OC[C@H]1O[C@@H](n2cnc3c(N)ncnc32)[C@H](O)[C@@H]1OP(=O)(O)O)C(O)C(=O)NCCC(=O)NCCS` (stereo not given in full), the activity, negative = inhibition in assay [1] (parasite line A) is 7.03%; in assay [1] (parasite line B) it was 2.39%. Moreover, the Potency result in the assay with 3D7, in the assay with 7G8, with AA1029, with AS120 and with ATS189 was “inactive” in each case.

In the case of `NC(=O)[C@H]1O[C@@H](O)[C@H](O)[C@@H](O)[C@@H]1O`, the activity, negative = inhibition in assay [1] (parasite line A) is 12.1%; in assay [1] (parasite line B), 13.4%. The Potency result in the assay with 3D7, in the assay on 7G8, in the assay with AA1029, in the assay with AS120 and in the assay on ATS189 was “inactive” each time.

With `O=C(O)c1ccc(NC(=O)[C@H](Cc2ccc(O)cc2)NC(=O)c2ccccc2)cc1`, the activity, negative = inhibition in assay [1] (parasite line A) was 3.76%; in assay [1] (parasite line B), 5.17%. The Potency result in the assay with 3D7, in the assay on 7G8, with AA1029, in the assay on AS120 and in the assay with ATS189 was “inactive” in each case.

Regarding `O=P(O)(O)OC[C@H]1O[C@](O)(COP(=O)(O)O)[C@@H](O)[C@@H]1O`, the activity, negative = inhibition in assay [1] (parasite line A) is 8.54%; in assay [1] (parasite line B) it was 12.4%. In addition, the Potency result in the assay on 3D7, in the assay on 7G8, in the assay on AA1029, in the assay with AS120 and in the assay on ATS189 was “inactive” each time.

For the molecule `COc1ccc(C(=O)c2ccc(C)cc2)c(O)c1`, the activity, negative = inhibition in assay [1] (parasite line A) is 16.1%; in assay [1] (parasite line B), 14.8%. The Potency entry in the assay on 3D7, with 7G8, in the assay with AA1029, in the assay with AS120 and with ATS189 was “inactive” each time.

Turning to `CC1CC(OC(=O)C(O)c2ccccc2)CC(C)(C)C1` (stereo not given), the activity, negative = inhibition in assay [1] (parasite line A) was -16%; in assay [1] (parasite line B) it was -1.53%. Moreover, the Potency entry in the assay with 3D7, in the assay on 7G8, with AA1029, with AS120 and with ATS189 was “inactive” in each case.

Take `CCN(CC)CCC(=O)N1c2ccccc2Sc2ccc(C(F)(F)F)cc21`: the results for the activity, negative = inhibition in assay [1] (parasite line A) and in assay [1] (parasite line B) were -4.68% and -16.3%, respectively. In addition, the Potency result in the assay with 3D7, in the assay on AA1029, in the assay on AS120 and with ATS189 was “inactive” throughout. Further, in the assay on 7G8, the Potency was 11.2 µM (active).

Take `COc1ccc2c(c1)OC(C)(C)C(c1ccccc1)C2c1ccc(OCCN2CCCC2)cc1` (stereo not given): the Potency is 2.24 µM (active) in assay [1] (parasite line A); 3.98 µM (active) in assay [1] (parasite line B); 3.16 µM (active) in the assay with 3D7; 2.82 µM (active) in the assay with 7G8; 3.55 µM (active) with AA1029; 3.16 µM (active) in the assay with AS120. Moreover, the Potency in the assay with ATS189 is 3.55 µM (active).

Regarding `OCCOCCOCCO`, the activity, negative = inhibition in assay [1] (parasite line A) is 16.8%; in assay [1] (parasite line B) it was 11.6%. Also, the Potency entry in the assay on 3D7, with 7G8, with AA1029, in the assay with AS120 and with ATS189 was “inactive” throughout.

On to `CC(C)[C@@H](N)C(=O)O`, for which the activity, negative = inhibition in assay [1] (parasite line A) is 1.17%; in assay [1] (parasite line B), 12.2%. In addition, the Potency result with 3D7, with 7G8, with AA1029, with AS120 and in the assay on ATS189 was “inactive” each time.

For `CC(C)c1nc(N(C)S(C)(=O)=O)nc(-c2ccc(F)cc2)c1/C=C/C(O)CC(O)CC(=O)O` (stereo not given), the figures for the activity, negative = inhibition in assay [1] (parasite line A) and in assay [1] (parasite line B) were 3.93% and -1.83%, respectively. Further, the Potency result with 3D7, with 7G8, with AA1029, with AS120 and with ATS189 was “inactive” throughout.

For the molecule `CC1C(=O)CC2C3(C)CCC2(C(C)C(=O)O)C(=O)C13` (stereo not given), the results for the activity, negative = inhibition in assay [1] (parasite line A) and in assay [1] (parasite line B) were 5.64% and 13.7%, respectively. In addition, the Potency result in the assay with 3D7, in the assay on 7G8, in the assay on AA1029, in the assay on AS120 and in the assay on ATS189 was “inactive” in each case.
